Source: PubChem BioAssay
Results filed as inconclusive are left out. The source made the active and inactive calls.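 The calls were made as follows, unless noted: active = viability at or below 30% in both replicate assays; inconclusive = viability at or below 30% in just one of the two assays; inactive = the rest.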

How the values were obtained:
[1] = Her2 expression decrease, cell viability multiplex – SKBR3 breast tumor cells, AlphaScreen, ATP viability, primary screen (AID 461;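 active = Her2 level under about 52% in both replicate screens, with viability over 70% of control, limit read from the data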;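 as to Her2 level: lower value means less Her2 protein in the cells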;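 as to viability: percent of carrier control wells set as 100% viability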); conditions: SKBR3 Her2 protein level, 18-24 h, measured here: SKBR3 viability, ATP luminescence, at 10 µM
[2] = target: Receptor tyrosine-protein kinase erbB-2 (Homo sapiens) (UniProt P04626); experiment: as above; conditions: 18-24 h, at 10 µM, stronger effect = lower value
[3] = reduced viability of SK-BR-3 breast cancer cells – cell-based, 24 h, human, pilot screen (AID 572;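 active = viability at or below 10% of carrier control in both of two separate runs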;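 also: compound exposure lasted between 18 and 24 h rather than exactly 24 h; 100% = carrier-treated control wells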); conditions: SK-BR-3 viability, CellTiter-Glo luminescence, at 10 µM, stronger effect = lower value
[4] = HUVEC growth inhibition – cell-based, human, primary screen (AID 575); conditions: HUVEC proliferation, CellTiter-Glo luminescence, 72 h; at 10 µM; stronger effect = lower value;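 also: 100% = median of untreated cell wells with 0.1% DMSO on each plate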
[5] = H69AR cell proliferation blockers – human, duplicate replicates, primary screen (AID 580;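 active = viability at or under a set limit in both replicates, limit being median viability minus 3 SD, cut at about 48% in these data, passing the limit was not always enough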;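 also: 100% = mean luminescence of untreated wells and 0% = no signal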); conditions: H69AR lung tumor cells viability, ATP luminescence, 72 h; at 10 µM; stronger effect = lower value
[6] = MRP1 drug-resistance reversers in H69AR cells – cell-based, doxorubicin co-treatment, pilot screen (AID 601;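 active = viability loss from added drug above about 55%, and viability with drug at most 40%, in both replicates, limit read from the data, passing the limit was not always enough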); conditions: CellTiter-Glo, 72 h, at 10 µM; for differential viability (reversal): stronger effect = higher value
[7] = yeast transport mutant growth inhibition pilot in 384-well plates, post-Golgi transport modulator project (AID 636; in the data active = inhibition above about 31%); conditions: absorbance 615 nm, about 18 h, stronger effect = higher value
[8] = growth suppression of yeast trafficking mutant, preliminary HTS, modulators of trafficking downstream of Golgi apparatus project, 1536-format plate, OD 615 nm (AID 637; in the data active = inhibition above about 30%); conditions: yeast transport mutant growth, absorbance 615 nm, 18 h; stronger effect = higher value
[9] = S. cerevisiae growth inhibition in permissive medium (OD615), pilot counter-assay for S. cerevisiae lifespan shortening project, permissive growth control (AID 705;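 active = growth inhibition above 25% in both replicates, a cutoff set 3 SD above the mean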); conditions: OD615, 24 h, at 10 µM, stronger effect = higher value
[10] = S. cerevisiae growth inhibition in restrictive medium, OD615, pilot screen, restrictive growth control, yeast lifespan reduction project (AID 706;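 active = growth inhibition above a set limit, 3 SD over mean compound inhibition, in both replicates, cut at about 43% in these data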;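 also: modified DeaD lifespan yeast strain shifted to restrictive glucose medium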); conditions: OD615, 48 h, at 10 µM, stronger effect = higher value
[11] = doxorubicin toxicity protection in MRP-1 cells – H69AR cells, CellTiter-Glo, duplicate, MRP-1 activator project, pilot screen (AID 807;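 active = viability increase at or above a cutoff of the median across tested compounds plus 3 SD, cut at about 8.5% in these data, passing the limit was not always enough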;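 also: compound pretreatment 18-22 h then 72 h combined with doxorubicin; 0% = doxorubicin alone and 100% = vehicle without doxorubicin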); conditions: H69AR viability with doxorubicin, CellTiter-Glo luminescence; at 10 µM; stronger effect = higher value
[12] = viability of HCT116 without oncogenic beta-catenin – human colon tumor cells, pilot screen (AID 823;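 active = cell viability at or below a set limit in both duplicate runs, the limit being the all-compound median minus 4 SD, cut at about 23% in these data, passing the limit was not always enough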;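 also: 0% = wells killed by 20 µM Hyamine and 100% = untreated DMSO cell wells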); conditions: HCT116 beta-catenin knockout viability, CellTiter-Glo, 60 h; at 10 µM; stronger effect = lower value
[13] = viability of PTEN-null HCT116 cells – cell-based, HCT116 clonal line, CellTiter-Glo, pilot screen (AID 824;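 active = viability at or below 27.92% in each of two runs, the all-compound median minus 4 SD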;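 also: 0% = 20 µM Hyamine control and 100% = vehicle cell control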); conditions: HCT116 PTEN-deleted viability, 60 h, at 10 µM, stronger effect = lower value
[14] = RAM pathway blockade in budding yeast – dse1pr::URA3 reporter, 5-FOA selection, pilot screen (AID 869;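 active = inhibition over a set limit, the all-compound mean plus 3 SD, in both replicate runs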;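 also: 0% = DMSO wells with no growth and 100% = 10 µM 1-NA-PP1 with full growth; RAM network block rescues cells from 5-FOA so hits raise OD615 growth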); conditions: S. cerevisiae dse1pr::URA3 5-FOA growth, OD615, 2 d; at 10 µM; stronger effect = higher value; strain carries analog-sensitive mutant Cbk1 kinase
[15] = H69AR cells + 2 uM doxorubicin, measured here: viability with 2 uM doxorubicin, stronger effect = lower value
[16] = H69AR cells, compound alone cytotoxicity

Sequence of Receptor tyrosine-protein kinase erbB-2 (Homo sapiens) (P04626 whole entry, looked up): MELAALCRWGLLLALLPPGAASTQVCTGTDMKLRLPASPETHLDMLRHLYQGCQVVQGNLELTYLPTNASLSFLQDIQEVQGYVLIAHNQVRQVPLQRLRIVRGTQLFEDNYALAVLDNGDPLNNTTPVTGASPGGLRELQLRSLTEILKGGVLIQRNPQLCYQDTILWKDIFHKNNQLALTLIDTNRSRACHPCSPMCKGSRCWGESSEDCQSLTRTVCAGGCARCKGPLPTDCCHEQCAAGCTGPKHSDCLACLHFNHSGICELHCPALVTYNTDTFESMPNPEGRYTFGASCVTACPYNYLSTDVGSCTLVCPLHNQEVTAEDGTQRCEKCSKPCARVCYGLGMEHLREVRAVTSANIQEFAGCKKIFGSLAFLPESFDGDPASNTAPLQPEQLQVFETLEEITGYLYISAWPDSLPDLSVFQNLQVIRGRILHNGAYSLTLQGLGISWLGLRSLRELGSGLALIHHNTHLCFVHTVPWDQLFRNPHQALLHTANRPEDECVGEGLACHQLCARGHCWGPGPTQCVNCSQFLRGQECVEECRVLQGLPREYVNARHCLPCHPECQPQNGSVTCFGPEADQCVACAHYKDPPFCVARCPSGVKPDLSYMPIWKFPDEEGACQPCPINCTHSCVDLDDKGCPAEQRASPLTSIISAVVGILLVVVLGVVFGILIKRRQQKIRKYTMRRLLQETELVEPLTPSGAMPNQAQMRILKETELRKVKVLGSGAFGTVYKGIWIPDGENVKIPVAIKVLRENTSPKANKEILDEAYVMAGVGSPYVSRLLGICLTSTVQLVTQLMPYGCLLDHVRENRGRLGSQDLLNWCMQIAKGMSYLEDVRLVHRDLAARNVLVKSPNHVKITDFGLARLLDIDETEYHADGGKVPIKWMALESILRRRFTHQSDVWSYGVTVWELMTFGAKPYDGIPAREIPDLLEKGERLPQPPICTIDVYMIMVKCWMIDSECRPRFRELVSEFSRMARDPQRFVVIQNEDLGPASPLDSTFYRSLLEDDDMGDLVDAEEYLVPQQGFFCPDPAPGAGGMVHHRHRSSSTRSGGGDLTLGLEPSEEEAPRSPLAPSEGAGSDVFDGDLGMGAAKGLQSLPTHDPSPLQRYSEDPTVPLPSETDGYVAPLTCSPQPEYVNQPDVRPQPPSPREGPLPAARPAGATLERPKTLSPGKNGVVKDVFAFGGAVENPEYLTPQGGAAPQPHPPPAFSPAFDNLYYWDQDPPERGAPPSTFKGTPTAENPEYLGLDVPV

O=C(COC(=O)c1cnccn1)c1ccc(OC(=O)c2ccccc2)cc1
inactive: Her2 level [2] 100% | viability [3] 104% | viability [4] 87.8% | viability [5] 96.2% | differential viability (reversal) ([6]; H69AR cells + 2 uM doxorubicin) -2.16% | inhibition [7] -1.67% | inhibition [8] 5.67% | growth inhibition [9] -19.2% | growth inhibition [10] -15.1% | viability increase [11] -0.85% | viability [12] 93.3% | viability [13] 95.2% | inhibition [14] 2.84%
104%: viability [1]
98.3%: viability [6, 15]
96.2%: viability [6, 16]

CC(NC(=O)c1cn(C)c2ccc(S(=O)(=O)N3CCCC3)cc2c1=O)c1ccc2c(c1)OCCO2 (configuration not stated)
inactive: Her2 level [2] 78.5% | viability [3] 89% | viability [4] 85.6% | viability [5] 77.8% | differential viability (reversal) ([6]; H69AR cells + 2 uM doxorubicin) 33.8% | inhibition [7] -6.22% | inhibition [8] 4.75% | growth inhibition [9] -9.02% | growth inhibition [10] -24.8% | viability increase [11] -4.7% | viability [12] 75.5% | viability [13] 76% | inhibition [14] 2.6%
44%: viability [6, 15]
77.8%: viability [6, 16]
89%: viability [1]

CC1CC(C)CN(c2ncnc3c2cnn3-c2ccc(Cl)cc2)C1 (configuration not stated)
80.6%: viability [6, 16]
76.9%: viability [6, 15]
91.5%: viability [1]
inactive: Her2 level [2] 89.5% | viability [3] 91.5% | viability [4] 88.5% | viability [5] 80.6% | differential viability (reversal) ([6]; H69AR cells + 2 uM doxorubicin) 3.71% | inhibition [7] 0.53% | inhibition [8] -1.64% | growth inhibition [9] -5.74% | growth inhibition [10] -8.12% | viability increase [11] 5.58% | viability [12] 88.1% | viability [13] 95.3% | inhibition [14] 2.44%

N#Cc1c(NC(=O)COC(=O)C2CC3C=CC2C3)oc(-c2ccccc2)c1-c1ccccc1 (configuration not stated)
106%: viability [1]
active: viability [5] 44.6%
44.6%: viability [6, 16]
inactive: Her2 level [2] 80% | viability [3] 106% | viability [4] 78.1% | differential viability (reversal) ([6]; H69AR cells + 2 uM doxorubicin) -23.4% | inhibition [7] -0.26% | inhibition [8] -0.36% | growth inhibition [9] -17.5% | growth inhibition [10] -14.6% | viability increase [11] -5.47% | viability [12] 92.3% | inhibition [14] 3.41%
68.1%: viability [6, 15]

Cc1ccccc1Cn1c(=O)c2c(nc3n2CCCN3Cc2ccccc2)n(C)c1=O
89%: viability [1]
inactive: Her2 level [2] 89% | viability [3] 89% | viability [4] 65.5% | viability [5] 78.5% | inhibition [7] -3.2% | inhibition [8] -2.26%

CN1CCc2c(sc3c2c(=O)n(-c2ccccc2)c2nnc(SCc4ccc(F)cc4)n32)C1
82%: viability [1]
inactive: Her2 level [2] 94.5% | viability [3] 82% | viability [4] 109% | viability [5] 102% | inhibition [7] -1.95% | inhibition [8] 0.79%

COc1ccc(OC)c(NC(=O)CCNS(=O)(=O)c2cccs2)c1
95%: viability [1]
inactive: Her2 level [2] 103% | viability [3] 95% | viability [4] 92.4% | viability [5] 99.8% | differential viability (reversal) ([6]; H69AR cells + 2 uM doxorubicin) 5.6% | inhibition [7] -3.6% | inhibition [8] 23.3% | growth inhibition [9] -2.31% | growth inhibition [10] 13.9% | viability increase [11] -2.82% | viability [13] 96.1% | inhibition [14] 2.21%
99.8%: viability [6, 16]
94.2%: viability [6, 15]

COc1ccc(N2C(=O)CC(N3CCCC4CCCCC43)C2=O)cc1 (configuration not stated)
81.5%: viability [6, 15]
102%: viability [1]
inactive: Her2 level [2] 125% | viability [3] 102% | viability [4] 109% | viability [5] 90.8% | differential viability (reversal) ([6]; H69AR cells + 2 uM doxorubicin) 9.28% | inhibition [7] -4.03% | inhibition [8] -6.83% | growth inhibition [9] -3.32% | growth inhibition [10] 3.25% | viability increase [11] -0.71% | viability [12] 98.3% | viability [13] 101% | inhibition [14] 0.71%
90.8%: viability [6, 16]

Cn1cccc1Cc1nnc(SCC(=O)N2CCOCC2)n1-c1ccc(F)cc1
88.5%: viability [1]
88.3%: viability [6, 15]
inactive: Her2 level [2] 104% | viability [3] 88.5% | viability [4] 106% | viability [5] 99.7% | differential viability (reversal) ([6]; H69AR cells + 2 uM doxorubicin) 11.4% | inhibition [7] -6.93% | inhibition [8] 0.33% | growth inhibition [9] 5.02% | growth inhibition [10] 19.7% | viability increase [11] -1.33% | viability [12] 102% | viability [13] 94.3% | inhibition [14] -0.47%
99.7%: viability [6, 16]

Cc1[nH]c2ccccc2c1Cc1nnc(SCC(=O)NCc2ccco2)o1
85.7%: viability [6, 15]
inactive: Her2 level [2] 93% | viability [3] 93% | viability [4] 97.5% | viability [5] 93.7% | differential viability (reversal) ([6]; H69AR cells + 2 uM doxorubicin) 8% | inhibition [7] 1.6% | inhibition [8] -2.17% | growth inhibition [9] -12.4% | growth inhibition [10] 12.7% | viability increase [11] -3.96% | viability [12] 103% | viability [13] 95.5% | inhibition [14] 2.85%
93%: viability [1]
93.7%: viability [6, 16]

O=C(COc1ccccc1)N1CCN(c2ncnc3c2cnn3-c2ccccc2)CC1
inactive: Her2 level [2] 77% | viability [3] 97% | viability [4] 58.6% | viability [5] 74.8% | inhibition [7] -8.77% | inhibition [8] -3.65%
97%: viability [1]
